System: Staphylococcus aureus MW2 (mecA+)
Assay: normalized DsRed fluorescence (growth of mecA+ strain) (fraction of control range); higher = more growth of mecA+ strain
Settings: compound concentration: 150 uM; cefoxitin: subinhibitory; fluorescent label: DsRed
Summary of the method: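 Compound at 150 μM (1.5% DMSO) in 1536-well plates received 5 µL/well of pre-induced S. aureus MW2 cells mixed 1:1, gene-carrying with DsRed and gene-deleted with GFP, in LB with a daily-set subinhibitory antibiotic dose, single replicate. After 20 h unshaken at 37 °C, 90% humidity, DsRed (540/590) and GFP (485/520) were measured and scaled per plate between single-strain control medians. Plates with high untreated ratios and rows with DsRed/GFP >10 were excluded.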

| Compound | normalized DsRed fluorescence |
| --- | --- |
| CC(C)[N+]1(C)[C@@H]2CC[C@H]1C[C@@H](OC(=O)C(CO)c1ccccc1)C2 (stereo partly drawn) | 0.856 |
| Nc1nc(O)c2ncn(CCC(CO)CO)c2n1 | 0.941 |
| Clc1ccc2c(c1)CCc1cccnc1C2=C1CCNCC1 [Desloratadine] | 0.936 |
| OC[C@@H](O)[C@@H](O)[C@H](O)[C@@H](O)CO [Sorbitol (Glucitol)] | 1.15 |
| COC1=CC(=O)C[C@@H](C)[C@]12Oc1c(Cl)c(OC)cc(OC)c1C2=O | 0.425 |
| CC(C)(Sc1cc(C(C)(C)C)c(O)c(C(C)(C)C)c1)Sc1cc(C(C)(C)C)c(O)c(C(C)(C)C)c1 | 0.839 |
| N=C(N)N1CCc2ccccc2C1 | 0.808 |
| C1N2CN3CN1CN(C2)C3 | 0.452 |
